# Results filed as inconclusive are left out. Where a call stands in place of a potency, no number is given. Values without a mark were called inactive. The source made the active and inactive calls. Calls come from the whole dose curve; as a rule, active = well fitted cell-killing curve with a large enough effect in the repeat runs; inconclusive = weak or mixed curves, or effect the other way; inactive = no such curve, though single readings can be large or run the other way.
# Assay: qHTS assay to identify small molecule antagonists of the retinoid-related orphan receptor gamma (ROR-gamma) signaling pathway - cell viability counter screen (AID 1159520); note: nearly all actives have a fitted effect of over 50% in size
# Conditions: Tet-on RORgamma CHO cells viability, ATP luminescence, 16 h; series mostly up to 92.4 µM
# Excerpt: U.S. Tox21 Program National Center for Advancing Translational Sciences [NCATS] NIH Chemical Genomics Center [NCGC] U.S. Environmental Protection Agency [EPA] National Institutes of Environmental Health Sciences [NIEHS] National Toxicology Program [NTP] U.S. Food and Drug Administration [FDA] Tox21 Assay Overview: Nuclear steroid hormone receptors are involved in many biological processes including inflammatory responses, cell proliferation, and apoptosis. Environmental factors or compounds disrupting these nuclear receptor pathways and gene expression may promote susceptibility to immunotoxicants and autoimmune diseases. One important group of these expression factors are the retinoid-related orphan receptors. To assess compounds that may interfere with the retinoid-related orphan receptor gamma (ROR-gamma) transcription factor, a cell-based luciferase assay was used. The CHO cell-based assay utilizes a TET-inducible ROR expression factor and ROR response element-LUC reporter gene. Reporter gene activity was induced using Doxycycline Hyclate and measured after 16 hr incubation. Tet-on ROR gamma CHO cells were used to screen against the Tox21 10K compound library for cytotoxicity by measuring the viability of the cells based on the quantitation of the ATP.
# Tox21 Assay Protocol Summary: Tet-on ROR gamma CHO cells were dispensed at 1,000 cells in 4 uL of culture medium per well into white wall/solid bottom 1536-well plates using a Multidrop Combi (Thermo Scientific, Waltham, MA) dispenser. Following incubation at 37 C and 5% CO2 for 4 hr, 23 nL of compounds dissolved in DMSO, positive controls or DMSO only were transferred by a Pintool station (Kalypsys, San Diego, CA) and after 2 hr incubation at 37 C, one ul of 1 uM (final concentration) of Doxycycline Hyclate was added to all the wells by using a Flying Reagent Dispenser (FRD) (Aurora Discovery, San Diego, CA). After 16 hr incubation at 37 C and 5% CO2, 5 uL of CellTiter-Glo reagent (Promega Corporation, Madison, WI) was added to each assay plate using FRD. After 30 min incubation at room temperature, luminescence was quantified on a ViewLux plate reader (Perkin Elmer, Waltham, MA).
# Potency is the fitted concentration of half-maximal effect.
Compound,Potency,"activity, negative = cytotoxicity"
Cc1ccccc1S(=O)(=O)O,inactive,
CC(C)=CCC/C(C)=C/CC/C(C)=C/CO,inactive,
CNC(=O)CN(CCN(CCN(CC(=O)[O-])CC(=O)NC)CC(=O)[O-])CC(=O)[O-].O.[Gd+3],inactive,
OC[C@H]1O[C@@H](OCCc2ccc(O)cc2)[C@H](O)[C@@H](O)[C@@H]1O,inactive,
C=C(C)C(=O)OCCOCC,inactive,
CN(C)c1ccc(/C=C/c2ccc([N+](=O)[O-])cc2)cc1,,1.18% [at 8.39 µM]
COc1cccc(N(C)C(=S)Oc2ccc3c(c2)CCCC3)n1,inactive,
CCCNCC(O)COc1ccccc1C(=O)CCc1ccccc1 (stereo not given),inactive,
O=S(c1cc(Cl)cc(Cl)c1O)c1cc(Cl)cc(Cl)c1O,inactive,
Cc1cccc(C)c1OCC(=O)N[C@@H](Cc1ccccc1)[C@@H](O)C[C@H](Cc1ccccc1)NC(=O)[C@H](C(C)C)N1CCCNC1=O,inactive,
CCCCC/C=C\C/C=C\CCCCCCCC(=O)NC(C)c1ccccc1 (stereo not given),inactive,
Cc1[nH]c(C)c(Cl)c(=O)c1Cl,,3.57% [at 19 µM]
C=C1C(=C/C=C2\CCC[C@]3(C)[C@@H]([C@H](C)/C=C/[C@@H](O)C4CC4)CC[C@@H]23)C[C@@H](O)C[C@@H]1O,inactive,
CCCCC(CC)COC(=O)CCCCCCCCC(=O)OCC(CC)CCCC (stereo not given),inactive,
CN(C)C(=O)NC1(c2ccccc2)CCN(CC[C@@]2(c3ccc(F)c(F)c3)CN(C(=O)c3ccccc3)CCO2)CC1,inactive,
C/C=C/C=C/CO,inactive,
CC(C)Cc1ccc(C(C)C(=O)OCc2ccccn2)cc1 (stereo not given),inactive,
c1cc(CCCc2ccncc2)ccn1,inactive,
C[C@H](CCC(=O)O)[C@H]1CC[C@H]2[C@@H]3CC[C@@H]4C[C@H](O)CC[C@]4(C)[C@H]3C[C@H](O)[C@]12C,inactive,
COc1cc2nc(N3CCN(C(=O)C4COc5ccccc5O4)CC3)nc(N)c2cc1OC (stereo not given),inactive,

Compound,Potency,"activity, negative = cytotoxicity"
Nc1ccccc1S(=O)(=O)c1ccccc1,inactive,
O=C(O)CC(=O)C(=O)O,inactive,
O=C1C(O)=C(O)C(=O)C(O)=C1O,inactive,
CC(COCCO)OCCO (stereo not given),inactive,
CCOCC(O)COc1ccc(NC(=O)CC[S+](C)C)cc1 (stereo not given),inactive,
C[N+]1(CC2COC(c3ccccc3)(C3CCCCC3)O2)CCCCC1 (stereo not given),inactive,
Cc1ccc(C(C)OC(=O)C2(C)CCC(C(=O)O)C2(C)C)cc1 (stereo not given),inactive,
CC(=O)c1ccc2c(c1)N(CCCN1CCC(CCO)CC1)c1ccccc1S2,inactive,
Nc1ccc(N)c2c1C(=O)c1ccccc1C2=O,21.7 µM (active),
COc1ccc(C(=O)Nc2nc3ccccc3c(NCc3ccccc3)c2C#N)cc1,inactive,
NC(=O)C(c1ccccc1)(c1ccccc1)[C@@H]1CCN(CCc2ccc3c(c2)CCO3)C1,inactive,
C=CCOc1ccccc1OCC(O)CNC(C)C (stereo not given),inactive,
C[C@H]1C[C@H]2[C@@H]3CCC4=CC(=O)C=C[C@]4(C)[C@@]3(Cl)[C@@H](O)C[C@]2(C)[C@@]1(O)C(=O)CO,inactive,
CC(=O)c1cccc([N+](=O)[O-])c1,inactive,
CCC(C)O (stereo not given),inactive,
Nc1ncn([C@H]2C[C@H](O)[C@@H](CO)O2)c(=O)n1,inactive,
CC(C)(C)OCC1CO1 (stereo not given),inactive,
C#C[C@]1(O)CC[C@H]2[C@@H]3CCc4cc(OC5CCCC5)ccc4[C@H]3CC[C@@]21C,29.8 µM (active),
CCN(CC)CCOC(=O)C(Cc1cccc2ccccc12)CC1CCCO1 (stereo not given),inactive,
COc1cc2nc(Cl)nc(N)c2cc1OC,inactive,

# Source: PubChem BioAssay (Tox21)
